Bioassay records deposited in PubChem by several laboratories.
Compounds with a hit are over-represented: about 4.3% of the library has one in this group of screens.
MITF act – activators of MITF-driven TRPM1 promoter reporter, primary screen, cell-based, SK-MEL-5, luciferase, single point; SK-MEL-5 TRPM1-promoter luciferase, 24 h; % of positive control, neutral wells = 0; activation, % at 12.5 µM; 300,000 tested, 0.75% active; AID 588334, 2011;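 active = mean activation of at least 80% with every replicate also reaching 80%; inconclusive = mean reaches 80% but some replicate falls short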;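 note: 0% = neutral control wells and 100% = parthenolide positive control wells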
HSF1 inh – HSF1 inhibitors in luciferase reporter cells, primary screen, cell-based, NIH3T3, luminescence | NIH3T3-HGL HSE-luciferase, MG132-induced, luminescence 8 h; stronger effect = lower value | 300,000 tested, 0.77% active | AID 2098, 2009 | activity change, negative = inhibition, % at 7.5 µM (by protocol);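 active = more than half of replicate wells show activity change below -50%, luminescence cut by over half; inconclusive = some wells, but at most half, below -50%; inactive = no replicate well below -50%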;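 note: luciferase reports HSF-1 transcriptional activity via heat shock element; 0% = median of DMSO wells and -100% = zero luminescence signal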
esBAF inh – Bmi1 luciferase reporter increase in mESCs, primary screen, esBAF inhibitor project, mouse ES cells, Bmi1 luciferase knock-in, single point | 24 h; 100% = twice the neutral-well signal | reporter increase, % at 12.5 µM | 350,000 tested, 2% active | AID 602393, 2012; in the data active = activation above about 40%; inconclusive = no clear call, values can overlap the other calls;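 note: 0% = median of the plate's neutral control wells and 100% = double that signal; a rise in the Bmi1 reporter signal indicates esBAF inhibition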
SMARCA2 activ – SMARCA2 (BRM) function activators, primary screen, cell-based, luminescence, high throughput. MG213 cells, MMTV-luciferase reporter, dexamethasone, overnight. activation, % at 9.1 µM. 370,000 tested, 1% active. AID 652017, 2013; in the data active = activation above about 7.8%;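 note: 0% = vehicle wells and 100% = reference activator wells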
Wnt act – Wnt/beta-catenin pathway activators, primary screen, cell-based, plate reader, single point; activation, % at 9.35 µM; Wnt/beta-catenin reporter cell assay, activator; 300,000 tested, 1.2% active; AID 743398, 2014; in the data active = activation above about 30%, passing the limit was not always enough; inconclusive = no clear call, values can overlap the other calls;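 note: 0% = neutral control wells and 100% = positive control wells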
HSF-1 act – HSF-1 activators, primary screen, NIH3T3-HGL cells, MG132 stress, luminescence, single point | AID 504408, 2011 | 300,000 tested, 1.7% active | activation, % at 9 µM | NIH3T3-HGL HSF-1 luciferase reporter, 8 h; 100% = twice DMSO control signal;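 active = mean replicate activation of at least 50% with a set share of replicates each reaching 50%; inconclusive = only one of those two conditions met; inactive = mean below 50% and too few replicates reaching it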;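 note: 0% = median of the neutral control wells and 100% = twice that signal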
An asterisk follows results filed as active; ? = inconclusive; / = no result given.

SMILES	MITF act	HSF1 inh	esBAF inh	SMARCA2 activ	Wnt act	HSF-1 act
COc1ccc(/C=C\c2nc(=O)c3ccccc3o2)cc1	2	24	-1	5	5	76*
C[C@@H]1CN([C@H](C)CO)C(=O)c2cc(N(C)C)ccc2O[C@H]1CN(C)C	/	/	-2	/	/	/
CCOc1ccc(-c2cnc3cccnn23)cc1	/	/	38	0	26	/
CCOc1ccc(NC(=S)Nc2cccc3ccccc23)cc1	14	-32	33	2	31*	-42
COC(=O)CN(c1c(C)cccc1C)S(C)(=O)=O	-6	-3	-1	-1	/	-5
CCCNC(=O)C[C@H]1CC[C@H]2[C@@H](COC[C@H](O)CN2C(=O)c2cccnc2)O1	/	/	3	/	/	/
NC(=O)CSC1=N/C(=C\c2ccco2)C(=O)N1c1ccc(OC(F)F)cc1	-17	53	/	-3	?	72*
Cc1ccc(OCC(=O)Nc2ccc(C)c(F)c2)c([N+](=O)[O-])n1	114*	/	56*	5	-3	/
Cc1nn(CC(=O)Nc2ccc3c(c2)nc(CCN2CCCCC2)n3C)c(=O)c2ccccc12	11	40	-4	2	-4	53*
O=C(Oc1cccc(/C=N/NC(=O)c2ccccn2)c1)c1ccc([N+](=O)[O-])cc1	38	3	-36	1	34*	0
Cc1ccc(N2CN=C(c3ccccc3)NC2=S)cc1	60	15	57*	2	/	9
COc1ccc2c(C)nc(Nc3nc(C)c(C)c(=O)[nH]3)nc2c1	/	16	176*	6	/	5
O=C(Nc1ccc(N2CCCC2)cc1)c1ccc2ccccc2c1	48	18	40	6	32*	14
COc1ccc(S(=O)(=O)N(C)C[C@@H]2OCCCC[C@H](C)Oc3ccc(NS(=O)(=O)c4ccc(F)cc4)cc3C(=O)N([C@@H](C)CO)C[C@H]2C)cc1	/	/	10	/	/	/
CCOC(=O)c1sc(=NC(=O)c2cccc(Br)c2)n(C)c1C	73	18	71*	0	2	27
CCCNC(=O)C[C@H]1C[C@H]2c3cc(NS(=O)(=O)c4cccc(OC)c4)ccc3O[C@H]2[C@H](CO)O1	/	/	7	/	/	/
C[C@H]1CN([C@@H](C)CO)C(=O)c2cccc(NS(=O)(=O)c3cccs3)c2O[C@H]1CN(C)CC1CCCCC1	/	/	-1	/	/	/
CCOc1ccc(-c2nc(CSCC(=O)NCc3ccco3)c(C)o2)cc1	-17	-72*	-87	-7	/	-74
COc1ccccc1CNC(=O)C[C@H]1C=C[C@H](NC(=O)CN(C)C)[C@H](CO)O1	/	/	-3	/	/	/
Cc1cc2nc(-c3ccc(SCC(=O)Nc4nccs4)nc3)[nH]c2cc1C	-71	/	/	2	/	/
O=C(OCCN1CCN(c2ncc(C(F)(F)F)cc2Cl)CC1)c1ccc(Cl)cc1	-6	-80*	-1	1	/	-84
Cc1cc(C(=O)COC(=O)c2ccc(F)cc2F)c(C)n1C1CC1	118*	/	40	4	11	/
CCOc1cc(OCC)cc(C(=O)Nc2cccnc2)c1	-7	18	2	-1	/	59*
N#C/C(=C\c1ccc(F)cc1)c1nc(-c2ccco2)cs1	71	1	79*	0	12	-2
Cc1ccc(NC(=S)Nc2cccc3ccccc23)cc1	-13	-80*	15	-1	7	-83
SMILES	MITF act	HSF1 inh	esBAF inh	SMARCA2 activ	Wnt act	HSF-1 act
COCCNC(=O)C(=O)Nc1cccc(Br)c1	54	-3	57*	4	5	-9
O=S(=O)(Nc1ccc(O)cc1)c1cccc2cccnc12	12	-10	3	-2	-1	2
C#CCSc1ncc(-c2ccccc2)cn1	59	1	73*	2	9	10
CCOC(=O)N1CCC(N2CCCC(C(=O)c3cc(F)ccc3OC)C2)CC1 (stereo not given)	-9	7	/	2	50*	9
Cc1ccc(S(=O)(=O)N(C)CC(=O)NCC(=O)Nc2ccc(F)c(F)c2F)cc1	-3	/	0	-3	-4	/
O=C(NC1=NCCS1)c1cc(-c2ccc(F)cc2)nc2ccccc12	41	7	/	-1	/	4
Cc1cc(-c2nnc(-c3cccc(Cl)c3)o2)no1	/	20	/	-1	53*	25
Cc1cc(C)c2oc(-c3cccc(N)c3)nc2c1	/	5	55*	3	14	8
CC1CC(C)CN(C(=O)c2cc3ccccc3o2)C1 (stereo not given)	44	13	58*	2	5	16
COCC(=O)Nc1ccc2c(c1)C(=O)N(C)[C@H]1CC[C@@H](CC(=O)NCc3ccccc3F)O[C@H]1CO2	/	/	-4	/	/	/
C[C@@H]1CN([C@@H](C)CO)C(=O)c2cc(C#CC3(O)CCCC3)cnc2O[C@@H]1CN(C)C(=O)C1CCOCC1	/	/	-2	/	/	/
COc1ccc(S(=O)(=O)N(C)C[C@H]2Oc3ccc(NS(=O)(=O)c4ccccc4)cc3C(=O)N([C@H](C)CO)C[C@H]2C)cc1	/	/	2	/	/	/
CC(C)Cn1c(N)c(C(=O)COC(=O)c2ccc(O)cc2)c(=O)n(C)c1=O	-7	-1	/	0	-4	1
COc1ccccc1N1CCN(/N=C/c2ccc(Cl)c([N+](=O)[O-])c2)CC1	27	17	44*	4	9	18
COc1ccc(OC)c(-c2cc(C(=O)N/N=C/c3ccc(F)cc3)c3ccccc3n2)c1	/	2	/	-3	-4	-7
Cc1cccc(/C=N/NC(=O)c2cc(Br)ccc2OCc2ccccc2)n1	-20	25	0	-5	-2	31
CCOC(=O)C(=NC(C)C)NNc1cc(Cl)ccc1Cl	-9	-1	/	-1	40*	37
COc1cccc(-c2nnc(NC(=O)c3ccco3)s2)c1	58	14	12	4	35*	28
CCCC(=O)Nc1ccc(C(=O)Nc2cccc(OC)c2)cc1	25	6	/	1	21	17
COc1ccccc1-c1cnc2c(c1)C(=O)N([C@@H](C)CO)C[C@@H](C)[C@H](CN(C)Cc1ccc(C(=O)O)cc1)O2	/	/	-6	/	/	/
C[C@@H]1CN([C@H](C)CO)C(=O)Cc2cc(N(C)C)ccc2O[C@H]1CN(C)Cc1ccncc1	/	/	-3	/	/	/
COc1cc(/C=C2\COC/C(=C\c3cc(OC)c(OC)c(OC)c3)C2=O)cc(OC)c1OC	-90	-92*	/	-11	-18	-93
C[C@@H]1C[C@H]2[C@@H]3C[C@H](F)C4=CC(=O)C(Cl)=C[C@]4(C)[C@@]3(F)[C@@H](O)C[C@]2(C)[C@@]1(O)C(=O)CO	/	-50*	/	/	/	-53
Cc1nc(SCc2nc3ccccc3[nH]2)c2oc3cc([N+](=O)[O-])ccc3c2n1	-23	/	49*	1	-1	/
